Results taken from PubChem BioAssay (EPA / NIEHS).
Activity calls are given as the source filed them. The calls were made as follows: active = hit-call score of the fitted dose curve at least 0.9, where 1 is the maximum; inactive = score below 0.9.

read-out: Interferon-inducible T-cell alpha chemoattractant (ITAC), CXCL11 (gene 6373); experiment: BSK_hDFCGF_ITAC: BioMAP Diversity Plus: hDFCGF Assay for Interferon-inducible T-cell alpha chemoattractant (ITAC) Biomarker Activity (AID 2284251); settings: primary human foreskin fibroblasts
Experimental: BSK_hDFCGF is a cell-based, multiplexed-readout assay that uses foreskin fibroblast, a human skin primary cell, with measurements taken at 24 hours after chemical dosing in a 96-well plate.BSK_hDFCGF_ITAC is an assay component measured in the BSK_hDFCGF assay. It measures I-TAC antibody related to regulation of gene expression using ELISA technology.Data from the assay component BSK_hDFCGF_ITAC was analyzed at the endpoint, BSK_hDFCGF_ITAC, in the positive analysis fitting direction relative to DMSO as the negative control and baseline of activity. Using a type of binding reporter, gain or loss-of-signal activity can be used to understand protein changes. To generalize the intended target to other relatable targets, this assay endpoint is annotated to the 'cytokine' intended target family, where the subfamily is 'chemotactic factor'.
The levels of cell surface (or secreted, indicated by the prefix "s") biomarker endpoints were measured by ELISA. Overt cytotoxicity to cells in confluent adherent cultures (all systems other than the BT system) was assessed by measuring total protein levels using sulforhodamine B (SRB) staining in parallel cultures at the time of biomarker measurements, indicated as SRB endpoints. For proliferation assays for adherent cell types, individual cell types are cultured at sub-confluence and relative cell numbers quantified by SRB staining at time points optimized for each system (48 h: 3C and CASM3C systems; 72 h: BT and HDF3CGF systems; 96 h: SAg system). SRB was performed by staining cells with 0.1% SRB after fixation with 10% TCA and reading wells at 560 nm.Viability and proliferation of PBMC (T cells) was quantified by Alamar Blue reduction for the SAg and BT systems. For PBMC viability (referred to as PBMC Cytotoxicity within the assay endpoint names), cells were plated (75,000/well in a 96-well plate) and then chemical samples added for 1 h before addition of activators, SEB and TSST-1 (20 ng/mL final concentration each). Cells were incubated for 90 h. Then, Alamar Blue (20 uL/well) (Invitrogen, Cat DAL1100) was added for 6 h, and the plates were read with a fluorescence microplate reader at 546/580 nm (excitation/emission). For PBMC proliferation, cells were plated and activated as above but incubated for only 16 h prior to addition of Alamar Blue. Plates were read after 6 h.

| SMILES | outcome |
| --- | --- |
| COc1cc(C=O)ccc1OC(=O)C(C)C | inactive |
| Nc1cc([N+](=O)[O-])ccc1O | inactive |
| CCC(=O)OCc1ccccc1 | inactive |
| OC[C@H]1O[C@H](O[C@]2(CCl)O[C@H](CCl)[C@@H](O)[C@@H]2O)[C@H](O)[C@@H](O)[C@H]1Cl | inactive |
| C[C@H]1C[C@@H]2[C@H]([C@@H](O)C[C@@]3(C)[C@H]2CC[C@]3(O)C(=O)CO)[C@@]2(C)C=CC(=O)C=C12 | inactive |
| NCCNCCN | inactive |
| CC(=O)[C@H]1CC[C@H]2[C@@H]3CC=C4C[C@@H](O)CC[C@]4(C)[C@H]3CC[C@]12C | inactive |
| C=CCOC(=O)CCC1CCCCC1 | inactive |
| CC(=O)OCCC(C)CC(C)(C)C (configuration not stated) | inactive |
| OC1OC[C@@H](O)[C@H](O)[C@H]1O (some centres not stated) | inactive |
| Cc1cc(C2(c3cc(C)c(O)cc3C)OS(=O)(=O)c3ccccc32)c(C)cc1O | inactive |
| CC[Si](OC(C)=O)(OC(C)=O)OC(C)=O | inactive |
